TDP1 cell CPT – DT40-hTDP1 cell growth loss with CPT. chicken DT40 Tdp1-/-;hTDP1 cells + 20 nM CPT, ATP luminescence, 48 h. Potency, µM (top dose mostly 46.2 µM), without a hit: at the top dose activity change, negative = growth inhibition, most hits filed as inhibitors. actives 12% (n = 420,000); further: potency means the concentration at half of the fitted maximal effect; nearly all actives have a fitted effect of over 55% in size
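Chicken DT40 Tdp1-/- cells stably complemented with human TDP1 were seeded at 400 cells/well in medium containing 20 nM camptothecin, exposed to pin-transferred compounds, and grown at 37 °C for at least 48 hr. Viability was read as ATP luminescence.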
HT1080-NT tox – kills 2HG-producing HT-1080-NT fibrosarcoma cells; actives 1.6% (n = 360,000); Potency, µM (highest dose often 46.1 µM), without a hit: top-dose activity, negative = less viability, hits mostly cytotoxic; HT-1080-NT fibrosarcoma viability, CellTiter-Glo ATP luminescence, 48 h;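 further: NT is the 2HG producing partner of a matched IDH1 knockdown line; potency means the concentration at half of the fitted maximal effect; 0% = DMSO-treated cells and -100% = media-only wells without cells; nearly all actives have a fitted effect of over 55% in size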
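Toxicity toward the 2HG-producing NT line was scored as %Activity, normalised to DMSO and no-cell wells, from CellTiter-Glo luminescence after 48 hours' treatment.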
HT1080 IDH1KD tx – HT-1080 IDH1 knockdown cell toxicity (counter line); HT-1080 IDH1 knockdown viability, ATP luminescence, 48 h; Potency, µM (series often up to 46.1 µM), for the others: at the highest dose activity, negative = toxicity, actives largely listed as cytotoxic; actives 2% (n = 360,000);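 further: potency means the concentration at half of the fitted maximal effect; 0% = DMSO wells and -100% = cell-free medium wells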
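Viability of IDH1-knockdown HT-1080 fibrosarcoma cells was assessed by CellTiter-Glo after 48 h at 37 °C with titrated compound; concentration-effect curves were classified by fit quality and response size.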
DT40 TDP1 no CPT – qHTS for Inhibitors of human tyrosyl-DNA phosphodiesterase 1 (TDP1): qHTS in cells in absence of CPT; AID 686978, 2013; actives 15% (n = 420,000); Potency, µM (doses to about 46.2 µM), inactives show top-dose activity change, negative = growth inhibition, most hits filed as inhibitors; DT40 Tdp1-/- hTDP1 cells, no CPT, ATP luminescence, 48 h; further: potency means the concentration at half of the fitted maximal effect; nearly all actives have a fitted effect of over 55% in size
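No-CPT arm: Tdp1-/-;hTDP1 DT40 cells (400/well) plus compounds, incubated ≥48 hr at 37 °C. Readout CellTiter-Glo luminescence.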
uPA generation – cell surface uPA generation inhibition; cell surface uPA generation assay, qHTS; Potency, µM (doses to about 38.3 µM), for inactives: top-dose activity change, negative = inhibition, usual class: inhibitors; actives 0.31% (n = 330,000); AID 540303; active means well fitted inhibition curve with a large enough effect; inconclusive means small, poorly fitted or top-dose-only effect; inactive means no such curve, though single readings can be large or run the other way; tested in mouse RAW 264.7 cells; further: potency means the concentration at half of the fitted maximal effect; nearly all actives have a fitted effect of over 55% in size
IL-1B inflam inh – inhibitors of inflammasome signaling (IL-1 beta secretion); THP-1 LPS/ATP IL-1B secretion, AlphaLISA, 16 h; hits give low values; activity change, % at 57.5 µM; actives 4.7% (n = 360,000); AID 743279; in the data active means activity change below about -50%; inconclusive means mostly about -30% to -49%
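Secreted IL-1B measured by AlphaLISA bead assay after 16 h compound exposure of THP-1 cells; compounds (final up to 57.5 uM) added 1 h before LPS (250 ng/mL) and ATP (1.25 mM) stimulation; lower signal means less secretion.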
The depositor's hits bear a star; ? = inconclusive; · = no result shown; ! = not confirmed by another sample. An excerpt weighted towards active compounds, which were near 19% of everything screened. Unless noted, the call rests on the fitted dose curve; in most records, active means well fitted curve in the direction sought with a large enough effect; inconclusive means small, poorly fitted or top-dose-only effect, or another doubt; inactive means no such curve, though single readings can be large; an effect the other way counts as inactive or inconclusive. Unless noted, on the % scale 0 is the no-effect control and ±100 the full control effect.

SMILES	TDP1 cell CPT	HT1080-NT tox	HT1080 IDH1KD tx	DT40 TDP1 no CPT	uPA generation	IL-1B inflam inh
O=C(NCC1CCC2(CCN(Cc3cccn3-c3ccc(Cl)cn3)CC2)O1)c1ccccc1 (configuration not stated)	0%	·	·	-7%	·	·
O=C(Nc1ccccc1)NC1CCCc2ccccc21 (configuration not stated)	?	9%	-2%	18µM*	-13%	-12
CC(C)(C)NC(=O)C(CCc1ccccc1)n1c(=O)c(-c2cc3ccccc3[nH]2)nc2ccccc21 (configuration not stated)	15µM*	?	?	13µM*	·	15
CCOC(=O)C1(CCOc2ccccc2)CCN(Cc2ccc(O)cc2)CC1	?	-16%	-13%	?	-15%	0
O=C(c1csnn1)N1CCC[C@@]2(CCN(c3ncccn3)C2)C1	6%	·	·	-8%	·	·
CCCOc1ccc(CNC(=O)C2CCN(C(=O)N3CCOc4ccccc43)CC2)cc1	21µM*	-12%	-10%	?	3%	-18
CCOc1ccccc1NC(=O)c1c(NCc2ccc(OC)c(OC)c2OC)sc2c1CCC(C)C2 (configuration not stated)	?	·	·	18µM*	·	·
C#C[C@]1(OC(C)=O)CC[C@H]2[C@@H]3CCC4=C[C@@H](OC(C)=O)CC[C@@H]4[C@H]3CC[C@@]21C	?	·	·	15µM*!	·	·
CC(=O)c1c(C)[nH]c(C(=O)OCc2nnc(-c3ccc([N+](=O)[O-])cc3)o2)c1C	23µM*	23µM*	?	15µM*	-1%	45
Cc1cc(Br)cn2c(Cc3cccc(F)c3)c(C3CCCCC3)nc12	?	?	?	?	·	0
CN1CCN(c2ncc3nc(-c4cn(C)c5ccccc45)c(=O)n(C[C@H]4CCCO4)c3n2)CC1	21µM*	·	·	?	·	·
CCc1nc2c(OCc3ccc(C#N)cc3)cccn2c1N(C)C(=O)c1cccs1	-13%	2%	-4%	-21%	·	-19
COc1ccccc1NC(=O)CN1CCN(CC(=O)Nc2ccccc2Cl)CC1	25%	14%	?	-20%	7%	22
CC1(C(=O)NS(=O)(=O)c2ccc(Cl)cc2)CCN1C(=O)c1ccco1 (configuration not stated)	-22%	20%	7%	-7%	·	19
Cc1cnc(SCc2ccccn2)nc1C1CCCN(C(=O)c2cc3ccccc3oc2=O)C1 (configuration not stated)	16µM*	·	·	21µM*	·	·
COc1ccc(-c2c(-c3cc(OC)cc(OC)c3)n(C)c3ccc(-c4cnc(OC)nc4)cc23)cc1	21µM*	-3%	0%	18µM*	22%	-2
Cc1cc(NC(=O)c2cc(-c3cccs3)nc3ccccc23)no1	21µM*	?	?	26µM*	?	9
COc1ccc(C2=CC(=O)C[C@H](c3ccc(Cl)cc3)C2)cc1	16µM*	?	?	?	7%	0
O=C(NCCNC(=O)c1cc(OCC(F)(F)F)ccc1OCC(F)(F)F)Nc1cccc(C(F)(F)F)c1	?	-15%	-25%	?	2%	?
O=C(O)CCSc1nc2ccccc2n1Cc1ccccc1	-11%	9%	-1%	0%	1%	40
CC(Sc1nc2ncc(Cl)cc2[nH]1)C(=O)NC1(C#N)CCCCC1 (configuration not stated)	?	-2%	-13%	?	-15%	-29
O=C(COc1cccc(NC(=O)c2cccc([N+](=O)[O-])c2)c1)c1ccc(F)cc1	?	-23%	?	13µM*	6%	?
O=C(/C=C/c1ccc(Cl)cc1)c1ccc([N+](=O)[O-])o1	1µM*	?	13µM*	0.65µM*	?	?
O=C(CN1C(=O)c2ccccc2S1(=O)=O)Nc1cc(S(=O)(=O)N2CCOCC2)ccc1N1CCOCC1	-4%	·	·	-6%	·	·
COc1ccc(Cn2c(=N)c(C(=O)NCC3CCCO3)cc3c(=O)n4ccccc4nc32)cc1 (configuration not stated)	?	0%	0%	?	3%	-18
SMILES	TDP1 cell CPT	HT1080-NT tox	HT1080 IDH1KD tx	DT40 TDP1 no CPT	uPA generation	IL-1B inflam inh
CC(NC(=O)C(c1ccccc1)c1ccccc1)c1ccccc1 (configuration not stated)	1%	7%	3%	0%	3%	?
c1ccc(CNCc2ccco2)cc1	9%	14%	6%	4%	3%	6
O=C(/C=C/c1cccs1)c1ccc(NC(=O)c2ccccc2F)cc1	-23%	-4%	12%	12µM*	1%	11
O=C(OCC(=O)c1ccc[nH]1)c1ccc(F)c(S(=O)(=O)N2CCOCC2)c1	-9%	0%	-2%	-23%	-8%	5
Cc1cc2cc(C=O)c(Cl)nc2cc1C	?	?	13%	18µM*	0%	-11
Cn1nc(C(F)(F)F)c(-c2ccc(F)cc2)c1NC(=O)c1ccco1	-21%	-6%	-14%	-18%	-3%	21
Cc1ccc(S(=O)(=O)N2CCC(=O)N([C@H](COCc3cccc(Cl)c3)Cc3ccccc3)CC2)cc1	?	-6%	-9%	21µM*	·	28
FC(F)(F)c1ccc(-c2noc(CN3CCCN(C4CCCCC4)CC3)n2)cc1	21µM*	4%	8%	21µM*	10%	?
CCOC(=O)Nc1ccc2c(c1)N(C(=O)OCCN(C)C)c1ccccc1CC2	18µM*	-2%	-12%	?	-13%	-1
O=C(NC(NC1CCS(=O)(=O)C1)C(Cl)(Cl)Cl)c1ccc(Br)cc1 (configuration not stated)	8.2µM*	?	?	7.3µM*	-2%	-3
CCOC(=O)c1cc(CC)sc1/N=C/C1=C(O)CC(C)(C)CC1=O	-22%	-3%	17%	-14%	1%	8
COC(=O)c1scc(-c2ccc(C)cc2)c1S(=O)(=O)N1CCN(c2cccc(Cl)c2)CC1	18µM*	·	·	18µM*	·	·
C=COc1ccc(N2C(=O)c3ccccc3OC2C)cc1 (configuration not stated)	?	9%	22%	21µM*	-3%	-4
CCC(=O)N1CCc2cc(Br)cc(S(=O)(=O)NCCc3ccc(OC)c(OC)c3)c21	10%	·	·	-21%	·	·
O=C1C(NS(=O)(=O)c2ccccc2)=C(N2CCN(c3ccc(F)cc3)CC2)C(=O)c2ccccc21	?	?	-19%	?	5%	-11
CCOC(=O)c1cccc(NC(=O)N2Cc3ccccc3Oc3ncccc32)c1	-1%	·	·	-9%	·	·
